Assay outcomes: PubChem, The Scripps Research Institute Molecular Screening Center
TEAD-YAP block – TEAD-YAP interaction inhibition; HEK-TIYL cells, TEAD-Gal4/YAP UAS-luciferase luminescence; inhibition, % at 9.12 µM; actives 1.4% (n = 640,000); in the data active = inhibition above about 32%;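 note: 0% = median of test compound wells and 100% = reference inhibitor wells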
FBW7 act – activators of human E3 ligase FBW7 | Q969H0 | AlphaScreen FBW7–phospho-cyclin E peptide binding, activator screen | normalized activity (activation), % at 26.1 µM | actives 0.13% (n = 650,000) | AID 1259310; in the data active = normalized activity above about 1.9%;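 note: purified mutant Fbw7 with reduced substrate affinity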
MITF primary – inhibitors of human MITF; O75030; AlphaScreen MITF homodimerization, bead proximity signal; inhibition, % at 2.6 µM; actives 0.91% (n = 650,000); AID 1259374; in the data active = inhibition above about 50%;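 note: 0% = vehicle wells with protein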
GPR151 activ – activates the human receptor GPR151 | PathHunter beta-arrestin GPR151 cells, luminescence | actives 1% (n = 650,000) | activation, % at 11.2 µM | Q8TDV0; in the data active = activation above about 4.9%;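 note: 0% = median of compound wells and 100% = cells with positive control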
Target sequence (Q8TDV0 whole entry, looked up): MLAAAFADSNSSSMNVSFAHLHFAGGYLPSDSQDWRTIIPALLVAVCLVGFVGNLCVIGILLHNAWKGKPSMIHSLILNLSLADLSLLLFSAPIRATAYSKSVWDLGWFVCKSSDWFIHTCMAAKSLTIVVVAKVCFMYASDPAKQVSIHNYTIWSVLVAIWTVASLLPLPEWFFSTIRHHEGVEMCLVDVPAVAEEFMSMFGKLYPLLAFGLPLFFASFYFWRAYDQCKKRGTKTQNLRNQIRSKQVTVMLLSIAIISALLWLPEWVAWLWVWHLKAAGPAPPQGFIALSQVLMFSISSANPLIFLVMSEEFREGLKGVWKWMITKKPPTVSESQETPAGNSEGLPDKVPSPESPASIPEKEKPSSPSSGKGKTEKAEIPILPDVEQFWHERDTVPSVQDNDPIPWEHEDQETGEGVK
An asterisk follows results filed as active. In the library only some 3.5% were active in any assay of this set; here they are far more common.

SMILES	TEAD-YAP block	FBW7 act	MITF primary	GPR151 activ
COc1ccc(Cc2cnc(NC(=O)COc3cccc(C)c3)s2)cc1	52.2*	-0.1	-3.6	0.8
CC(C)NCCCOc1ccc2ccccc2c1Br	40.0*	-0.1	-4.5	-0.9
COc1ccc(Cc2nnc(N/N=C/c3cc([N+](=O)[O-])ccc3O)[nH]c2=O)cc1OC	-2.0	-0.4	114.6*	1.8
O=C(Cn1cc([N+](=O)[O-])cn1)Nc1ccccn1	1.5	0.0	1.4	2.8
Oc1ccc(CCNc2nc(Nc3cnccn3)nc3nc[nH]c23)cc1	39.0*	0.0	-4.5	0.2
Cc1ccc(Cl)c(OCC(=O)Nc2nccs2)c1	56.1*	0.0	9.9	0.0
CCOc1ccc(C(=O)NCC(=O)OCC(=O)c2c(C)[nH]c3ccccc23)cc1	6.8	2.1*	-0.1	2.0
Cc1ccc(N/C(N)=N/c2nc(CSc3nnc(C)s3)cc(=O)[nH]2)c(C)c1	44.4*	0.0	16.8	-0.1
COc1ccc(C(=O)N/N=C(\C)CC(=O)Nc2cccnc2)cc1OC	33.7*	0.3	7.5	-0.7
COc1ccc(Br)cc1/C=N/NC(=O)CNC(=O)c1ccc(Cl)cc1	-1.4	-0.2	-3.2	-0.2
Cc1cccc(N2CCN(S(=O)(=O)C3CC3)CC2)c1	2.4	0.0	9.2	0.1
Cc1cc(/C=C2/C(=O)NC(=O)N(C3CCCCC3)C2=O)c(C)n1C1CCCC1	-3.6	-0.7	-3.8	2.3
Cn1c(=O)oc2cc(S(=O)(=O)N3CCN(C4CCCCC4)CC3)ccc21	-12.1	-0.1	4.5	-1.4
CCCCC(CC)C(=O)Nc1ncc([N+](=O)[O-])s1 (centres undefined)	43.8*	-0.2	10.1	0.0
CCN(CC)C(=O)C1CCCN(c2nc(NCc3cccnc3)c3ncn(Cc4ccc(C(F)(F)F)cc4)c3n2)C1 (centres undefined)	-2.7	-0.1	7.0	-1.8
CC(C)CCOC(=O)C[N+](C)(C)CCOC1CC2CCC1(C)C2(C)C (centres undefined)	37.4*	0.0	-12.8	-0.3
CCOc1ccccc1OCCCCN1CCOCC1	-1.4	0.0	37.3	-0.5
COc1ccc(CNC(=S)Nc2ccc([N+](=O)[O-])cc2)cc1OC	3.2	0.1	12.9	4.0
O=C(N/N=C/c1ccc(O)cc1O)c1ccc(CN2C(=O)c3cccc4cccc2c34)cc1	33.0*	-0.6	21.2	3.4
COc1cccc(N(CC(=O)Nc2ccc(C)cc2)S(C)(=O)=O)c1	6.6	-0.1	4.6	0.8
COc1cccc(CN2C[C@@H]3C[C@@H](c4ccc(-n5cccn5)cc4C)N4CCC[C@@]34C2=O)c1	0.0	0.0	19.3	-1.7
O=C(CSc1nc2ccc([N+](=O)[O-])cc2[nH]1)Nc1ccc(F)c(F)c1	68.5*	-0.1	0.4	0.2
C=C(C)CN1C(=O)NC(CC)(C2CCN(Cc3cn[nH]c3-c3ccc(F)cc3)CC2)C1=O (centres undefined)	12.8	0.0	8.8	1.3
COC(=O)c1ccc2nc(Nc3nc4c(OC)cccc4s3)sc2c1	73.3*	0.8	6.5	-1.9
COc1cccc(C2=CC(c3cc(OC)ccc3OC)n3nnnc3N2)c1 (centres undefined)	49.8*	-0.1	9.5	-2.2
SMILES	TEAD-YAP block	FBW7 act	MITF primary	GPR151 activ
CN(C)C(=O)C(=O)Nc1ccc(Cl)c(C(=O)N2CCC(Oc3ccc(Cl)cn3)CC2)c1	48.4*	0.0	3.8	0.2
Cc1cc(OCC(=O)NNC(=O)CCc2ccccc2)ccc1Br	5.9	2.3*	6.8	-0.7
COc1ccccc1OCC(=O)Nc1ncc(Cc2ccc(Br)cc2)s1	4.3	0.8	11.0	3.4
Cc1nc2cnc(-c3cccc(O)c3)cn2c1NC(=O)c1cccs1	-0.7	-0.1	-5.9	3.2
COc1ccc(-c2nc(C(N)=O)c3[nH]c(=O)n(-c4ccc(F)cc4)c3n2)cc1O	54.1*	0.8	16.5	0.7
COc1cccc(CNc2ncc(-c3cccc(OC)c3)n2C)c1	54.1*	-0.4	36.3	3.0
Nc1nc(Nc2ccc(N3CCOCC3)cc2)cc(Nc2nccc3ccccc23)n1	40.0*	0.0	16.9	1.2
O=c1nc2s/c(=C\c3ccco3)c(=O)n2nc1Cc1ccc(F)cc1	2.4	-1.8	70.3*	0.5
COc1ccccc1N1CCN(CCCCCCN)CC1	6.7	0.2	6.0	-0.3
O=C(O)CCCN1C(=O)/C(=C\c2ccc(O)cc2)SC1=S	66.5*	-0.2	3.1	-6.6
Nc1cc(=O)[nH]c(SCc2ccccc2CSc2nc(N)cc(=O)[nH]2)n1	-1.5	0.2	3.8	0.7
CCN1C(=O)CC(Sc2ccccc2N)C1=O (centres undefined)	14.9	-0.1	-3.0	2.7
CCNc1nc(Nc2cc(OC)c(OC)c(OC)c2)c2ncn(Cc3ccc(C(F)(F)F)cc3)c2n1	52.2*	-0.1	5.2	1.4
Oc1ccc(CN2CCN(c3ccccc3)CC2)c2cccnc12	4.7	-0.3	31.0	-0.3
O=C1Cc2cc(S(=O)(=O)Nc3ccccn3)cc3c2N1CCC3	-3.6	0.1	3.5	-0.5
CC(=O)c1c(C)[nH]c(C(=O)Nc2nc(C)cs2)c1C	54.2*	-0.1	-0.6	-2.0
Cc1nc(C)n(-c2ccc(Nc3nccc(N(C)Cc4ccccc4)n3)cc2)n1	50.7*	0.9	23.7	0.4
O=C(Nc1cccc(N2C(=O)C3CC=CCC3C2=O)c1)c1ccccc1 (centres undefined)	-1.1	0.2	11.4	-0.5
Cc1cc(C(=O)COC(=O)c2cccnc2Cl)c(C)n1Cc1cccs1	47.0*	0.0	5.2	-0.3
CN(C)c1cccc(Nc2nc(NCc3ccccc3)c3[nH]cnc3n2)c1	1.3	2.4*	15.4	-0.1
CC(Sc1nnc(-c2ccc3c(c2)OCO3)o1)C(N)=O (centres undefined)	37.0*	-0.1	3.7	-6.8
COC(=O)CCC(=O)Nc1sc(C)c(C)c1C(N)=O	-4.8	0.1	2.4	1.4
CC(=O)NC(Nc1nnc(-c2ccc(C)cc2)s1)C(Cl)(Cl)Cl (centres undefined)	49.3*	-0.1	8.2	-0.6
CCc1cccc(C)c1NC(=S)N(CCN1CCCCCC1)Cc1ccco1	6.8	3.2*	7.1	-1.6
Nc1cccc(-c2nc(NCCO)c3ncn(-c4ccsc4)c3n2)c1	62.8*	0.0	10.5	-2.0
SMILES	TEAD-YAP block	FBW7 act	MITF primary	GPR151 activ
COc1ccc(CNc2ccnc3c(-c4cncnc4)cnn23)cc1	44.0*	-0.8	15.0	1.8
CC(C)c1ccc2nc3sc(C(=O)Nc4nccs4)c(N)c3cc2c1	65.7*	0.0	-11.3	0.6
COc1ccccc1CN1C(=O)c2ccccc2C1=O	15.0	0.2	10.6	2.7
COc1cccc2cc(C(=O)Nc3ccccc3)/c(=N/O)oc12	34.1*	0.0	13.9	-0.6
O=C1[C@@H]2C[C@H](NCc3cc4ccccc4s3)CN2C(=O)[C@@H]2CCCN12	-3.5	0.1	9.4	-0.7
CCCc1cc(=O)n2[nH]c(C)c(-c3cccs3)c2n1	-7.7	0.5	9.8	-0.4
Cc1ncn(-c2ccc(Nc3ncc4cccc(-c5cccc(N6CCOCC6)c5)c4n3)cc2)n1	39.4*	0.0	16.2	0.4
